Results: PubChem BioAssay AID1030 (National Center for Advancing Translational Sciences (NCATS), 2008)
About 16,000 (7.3%) of roughly 220,000 compounds were called active. Another 25% or so got no clear call; they are omitted. The sample as a whole holds a higher share of actives than the screen did. Unmarked numbers belong to inactive results. The call rests on the fitted dose curve; in most records, active means well fitted inhibition curve with a large enough effect (not every such curve was filed as active); inconclusive means small, poorly fitted or top-dose-only effect, or another doubt; inactive means no such curve, though single readings can be large or run the other way.

target: Aldehyde dehydrogenase 1A1 (Homo sapiens) (UniProt P00352); test: qHTS Assay for Inhibitors of Aldehyde Dehydrogenase 1 (ALDH1A1); settings: Purified ALDH1A1, NADH fluorescence, propionaldehyde substrate; series mostly up to 75.3 µM; activity, negative = inhibition: at the top concentration;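 on activity, negative = inhibition: plate controls were no enzyme wells and a reference inhibitor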
Sequence (P00352 whole entry, looked up): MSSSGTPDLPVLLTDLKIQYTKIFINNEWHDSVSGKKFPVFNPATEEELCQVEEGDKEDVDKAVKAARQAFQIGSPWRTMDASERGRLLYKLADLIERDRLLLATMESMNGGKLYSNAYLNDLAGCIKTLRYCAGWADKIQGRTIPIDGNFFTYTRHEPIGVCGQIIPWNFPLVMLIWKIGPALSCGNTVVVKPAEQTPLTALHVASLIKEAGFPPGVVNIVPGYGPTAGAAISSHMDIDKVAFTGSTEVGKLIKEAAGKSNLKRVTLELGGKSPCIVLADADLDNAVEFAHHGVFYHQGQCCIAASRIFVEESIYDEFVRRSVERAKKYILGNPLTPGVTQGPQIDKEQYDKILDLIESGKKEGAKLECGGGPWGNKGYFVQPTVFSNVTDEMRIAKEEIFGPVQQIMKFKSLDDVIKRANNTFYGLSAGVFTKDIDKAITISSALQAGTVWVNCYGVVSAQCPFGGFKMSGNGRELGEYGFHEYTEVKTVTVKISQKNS
Potency means the concentration at half of the fitted maximal effect.

In order of rising “activity, negative = inhibition” value:
1. COc1ccc(/C=N/N=C2/C(=O)Nc3ccccc32)cc1O  -10.8%
2. Cc1nnc(SCCCCSc2nnc(C)c(=O)[nH]2)[nH]c1=O  -9.54%
3. COc1cccc(OC)c1C(=O)NC(=S)Nc1ccc(N2CCOCC2)c(Cl)c1  -9.29%
4. CCOC(=O)c1ccccc1NC(=S)N1CCC(C(N)=O)CC1  -8.79%
5. O=C(NC(=S)Nc1cc(C(F)(F)F)ccc1N1CCOCC1)c1ccc(-c2cccc(Cl)c2)o1  -8.4%
6. COc1ccc2c(c1)O[C@@H](c1ccc3c(c1)OCO3)[C@H](OC(=O)NCc1ccco1)C2=O  -7.76%
7. CCCCn1c(=S)[nH]c2ccccc2c1=O  -7.63%
8. OCCC1CN(Cc2cnc(-c3ccccc3)s2)CCN1CCc1ccccc1 (stereo not drawn)  -7.11%
9. O=C(NC(=O)N1CCOCC1)c1ccccc1  -6.7%
10. CC(C)c1nc(CNC(=O)CC2C(=O)NCCN2Cc2ccoc2)cs1 (stereo not drawn)  -6.59%
11. CCn1c(SCC(=O)N(C)C2CCS(=O)(=O)C2)nnc1-c1cccs1 (stereo not drawn)  -6.37%
12. COc1ccc(-c2[nH]nc3c2C(c2ccncc2)C(C#N)=C(N)O3)cc1 (stereo not drawn)  -6.31%
13. CCOC(=O)C1(Cc2ccccc2C(F)(F)F)CCN(C(=O)c2cc(C)n(C)n2)CC1  -6.02%
14. CCOc1ccc(N2C(=O)Nc3ccccc3C2(O)C(=O)NCc2ccco2)cc1 (stereo not drawn)  -5.74%
15. O=C(O)CCC(=O)N(Cc1cccs1)Cc1cccs1  -4.78%
16. O=C(O)CSCC(=O)Nc1ccc(C(F)(F)F)cc1  -4.77%
17. CCOC(=O)c1c(CN(C)C)n(-c2ccccc2)c2cc(Br)c(O)cc12  -4.14%
18. CN(C)CCOc1ccc(Cl)cc1C(C)(C)C  -3.7%
19. Fc1ccccc1Cc1ccc(Cl)nn1  -3.18%
20. Clc1ccc(-c2csc(-c3ccncc3)n2)cc1  -2.8%
21. CC1CCN(S(=O)(=O)c2ccc(S(=O)(=O)NCc3cccnc3)cc2)CC1  -2.72%
22. CC1(C)CCc2nc(SCc3ccccc3)c(C#N)cc2C1  -2.69%
23. CCN=c1sc(C(=O)Nc2ccccc2)c(C)n1CC  -2.58%
24. COc1ccc(/C=C/CN2CCN(Cc3ccc(C)cc3)C(CCO)C2)cc1 (stereo not drawn)  -1.88%
25. CN(Cc1nc2ccc(F)cc2[nH]1)Cc1nc(CC2CC2)no1  -1.51%
26. COc1ccc(-n2nc3c(c2NC(=O)c2ccc(N4C(=O)CCC4=O)cc2)CSC3)cc1  -1.08%
27. CCCCOc1ccc(C(=O)NN2CCN(C)CC2)cc1  -0.966%
28. CC1CCCCN1C(=S)NCc1ccccc1 (stereo not drawn)  -0.534%
29. CCOc1ccc(NC(=O)CN(C)CC(=O)NC(C)c2ccccc2)cc1OCC (stereo not drawn)  -0.197%
30. O=C(c1ccc(Cl)cc1)N1N=C(c2ccccn2)CC1(O)C(F)(F)F (stereo not drawn)  0.0342%
31. Cn1cc(CN2CCCCC2c2ccccn2)c(-c2ccc3c(c2)OCCO3)n1 (stereo not drawn)  0.0519%
32. COC(=O)CNC(=O)c1ccc(OC2CCN(C(=O)C3CC3)CC2)cc1  0.14%
33. CCOc1c(OC)cc(C2C(C#N)=C(N)Oc3n[nH]c(-c4ccncc4)c32)cc1OC (stereo not drawn)  1.31%
34. CN1CCNC(=O)C1CC(=O)N1CC=C(c2ccc(F)cc2)CC1 (stereo not drawn)  1.45%
35. CCOc1ccc(N2C(=O)CN(c3cccc4ccccc34)C2=S)cc1  1.45%
36. CN(C)CCCCCN(C)Cc1cc2ccccc2o1  1.86%
37. C[C@@H](O)c1nc2ccccc2n1N  2.1%
38. O=C(CCc1ccccc1)NCCc1cccs1  2.95%
39. O=[N+]([O-])c1ccc2oc(-c3cccc(O)c3)nc2c1  3.55%
40. CNc1nc(Nc2ccc(C)c(Cl)c2)nc(N)c1[N+](=O)[O-]  3.68%
41. O=C(Cc1ccc(Br)cc1)N1CCN(c2ccccn2)CC1  3.87%
42. C(=N/N1CCN(c2ccccc2)CC1)/c1cccs1  4.36%
43. Cc1ccc(S(=O)(=O)NC(=O)Nc2nc(-c3ccc(F)c(F)c3)cs2)cc1  4.72%
44. CC(=O)c1c(C)[nH]c(C(=O)OCC(=O)Nc2cc(S(=O)(=O)N3CCCCC3)ccc2C)c1C  5.1%
45. Cc1ccc2[nH]c(C)c(CCNC(=O)NC3CCCCC3)c2c1  5.15%
46. N#CC1=C(SCc2ccc(C#N)cc2)N=C(N)C(c2nc(-c3ccccc3)cs2)C12CCCCC2 (stereo not drawn)  5.56%
47. O=C(Nc1ccn(Cc2ccccc2)n1)c1cccc(F)c1  5.72%
48. COc1ccc(C(=O)Nc2c(Cl)cc(Cl)cc2C(=O)N2CCC(C)CC2)cc1  5.74%
49. CC1Cc2ccccc2N1S(=O)(=O)c1c(N)n(C)c(=O)n(C)c1=O (stereo not drawn)  6.39%
50. CCNC(=O)NNC(=O)C1CC(c2cccs2)=NO1 (stereo not drawn)  6.63%
51. O=C(O)C1C2C=CC(C2)C1C(=O)N1CCN(CCO)CC1 (stereo not drawn)  6.75%
52. COCCN(C(=O)c1ccccc1F)c1c(N)n(Cc2ccccc2)c(=O)[nH]c1=O  6.85%
53. CC(C)n1c(=O)[nH]c2cc(C(=O)Nc3ccccc3)ccc21  6.98%
54. CN(C)CCn1c(=S)[nH]c2ccc(Cl)cc2c1=O  7.33%
55. CN(C)/C=C(/C(=O)c1ccccc1Cl)S(C)(=O)=O  10.3%
56. N#Cc1ncc(C(F)(F)F)cc1Oc1cccnc1  10.8%
57. O=C(Nc1cccc2ncccc12)c1ccc(-c2ccc(Cl)cc2Cl)o1  12.5%
58. CCOc1cccc(C(=O)Nc2cccnc2)c1  13.5%
59. CN1CCN(C(=O)C2C3C=CC(C3)C2C(=O)O)CC1 (stereo not drawn)  14.6%

In the case of N#CC1=C(SCc2ccccc2)NC(=O)C(C#N)C12CCCC2 (stereo not drawn), the Potency is reported as 3.98 µM (active).
For CCOc1cccc(C(=O)Nc2cnn(Cc3ccccc3)c2)c1, the Potency was 3.98 µM (active).
O=C1Nc2ccc(Br)cc2/C1=N/N=C/C1=C(N2CCOCC2)C(=C\c2ccccc2)/CC1 was tested, and the Potency was 8.91 µM (active).
In the case of C(=N\N1CCN(c2ccccn2)CC1)/C1=C(N2CCOCC2)C(=C/c2ccccc2)/CC1, the Potency is reported as 8.91 µM (active).
For C=C(Cl)COC(=O)C1C2C=CC(C2)C1C(=O)O (stereo not drawn), the Potency was 17.8 µM (active).
For O=C(O)Cc1csc(-c2cccc(Oc3ccccc3)c2)n1, the Potency was “inactive”.
In the case of CCCCOc1ccc(C(=O)N/C(=C/C=C/c2ccccc2)C(=O)N2CCOCC2)cc1, the Potency is reported as 25.1 µM (active).
For CCOc1ccc(N2C(=O)/C(=C/c3ccc(C)o3)N(C)C2=S)cc1, the Potency was 7.94 µM (active).
With CC1CCN(C(=S)c2ccc(-c3ccc(Cl)cc3Cl)o2)CC1 the Potency was 28.2 µM (active).
In the case of CCCc1nc2c([nH]1)C(c1cccnc1)C(C#N)=C(N)O2 (stereo not drawn), the Potency is reported as 7.94 µM (active).
With CC(C)n1c(=S)[nH]c2cc(C(F)(F)F)ccc21 the Potency was 31.6 µM (active).
In the case of CCCn1c(=S)[nH]c2ccc(C(F)(F)F)cc21, the Potency is reported as 17.8 µM (active).
With Cc1ccnc(NC(=O)CCC(=O)N(CC(=O)NCCc2ccccc2)Cc2cccs2)c1 the Potency was 14.1 µM (active).
For O=C(NC(=S)Nc1ccc2oc(=O)ccc2c1)c1ccc(-c2cccc(Cl)c2Cl)o1, the Potency was 11.2 µM (active).
